This is a sample that favours compounds with a hit; in the whole collection about 12% have one here.
AmpC no deterg = qHTS Inhibitors of AmpC Beta-Lactamase (assay without detergent); P00811; AmpC nitrocefin hydrolysis, absorbance 480 nm, 0.0001% Triton; Potency, µM (top dose mostly 57.1 µM), actives largely listed as inhibitors; hit rate 0.52% among 330,000; AID 485341, 2010; further: nearly all actives have a fitted effect of over 20% in size
Target sequence (P00811 whole entry, looked up): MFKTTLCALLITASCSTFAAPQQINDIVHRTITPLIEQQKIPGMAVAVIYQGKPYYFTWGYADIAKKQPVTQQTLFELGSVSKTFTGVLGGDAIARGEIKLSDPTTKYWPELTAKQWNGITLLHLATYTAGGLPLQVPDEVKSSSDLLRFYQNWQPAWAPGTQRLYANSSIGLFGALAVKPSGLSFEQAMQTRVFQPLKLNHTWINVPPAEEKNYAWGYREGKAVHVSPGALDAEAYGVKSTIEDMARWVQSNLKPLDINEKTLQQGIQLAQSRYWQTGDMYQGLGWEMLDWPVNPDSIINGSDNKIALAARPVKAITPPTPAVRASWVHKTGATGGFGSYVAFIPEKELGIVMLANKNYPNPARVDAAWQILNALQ
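20 mM phosphate pH 7.0 + 0.01% (detergent screen) or 0.0001% Triton X-100; 5.3 nM AmpC reagent; cpd preinc 15 min RT; nitrocefin (800 uM stock) to start; A480 q20 s × 4 min; Activity was normalised to no-enzyme and no-compound control wells.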
Sm TGR block = qHTS Assay for the Inhibitors of Schistosoma Mansoni Peroxiredoxins. Schistosoma mansoni thioredoxin glutathione reductase (TGR), Q962Y6. purified TGR, DTNB reduction, TNB absorbance 405 nm. Potency, µM (highest dose often 114 µM), hits mostly inhibitors. hit rate 3% among 360,000. AID 485364, 2010; further: nearly all actives have a fitted effect of over 60% in size
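Kinetic colorimetric format: TGR-catalysed, NADPH-driven DTNB reduction monitored via TNB absorbance. Enzyme dispensed at 20 nM; compound exposure 15 min at room temperature before reaction start.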
AmpC inh detg = qHTS Inhibitors of AmpC Beta-Lactamase (assay with detergent); AmpC hydrolysis of nitrocefin, absorbance 480 nm, 0.01% Triton; Potency, µM (series often up to 114 µM), usual class: inhibitors; hit rate 0.041% among 370,000; further: nearly all actives have a fitted effect of over 25% in size
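AmpC (5.3 nM in the dispensed reagent) in 20 mM phosphate pH 7.0 with 0.01% (detergent screen) or 0.0001% Triton X-100 was preincubated with compounds for 15 min at room temperature. Nitrocefin was then added from an 800 uM solution, and hydrolysis was followed at 480 nm.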
Pf growth 48h = Primary qHTS for delayed death inhibitors of the malarial parasite plastid, 48 hour incubation; P. falciparum luciferase growth in erythrocytes, 48 h; Potency, µM (highest dose often 28.7 µM), usual class: inhibitors; hit rate 5.9% among 310,000; AID 504832, 2011
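Luciferase-expressing P. falciparum in infected erythrocytes (2% hematocrit, 0.1% parasitemia final) in RPMI 1640/0.5% Albumax were exposed to compound for 48 hours at 37 C, 5% CO2; growth read as luminescence.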
SARS PLpro yeast = qHTS of Yeast-based Assay for SARS-CoV PLP | S. cerevisiae expressing SARS-CoV PLpro, growth rescue | Potency, µM (doses to about 32.9 µM), actives largely listed as activators | hit rate 0.19% among 330,000 | AID 485353, 2010; calls by dose curve; further: nearly all actives have a fitted effect of over 55% in size
Pf growth 96h = Primary qHTS for delayed death inhibitors of the malarial parasite plastid, 96 hour incubation; P. falciparum luciferase reporter growth, 96 h; Potency, µM (highest dose often 28.7 µM), actives largely listed as inhibitors; hit rate 6.9% among 320,000; AID 504834, 2011
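Infected RBCs, 2% Hct / 0.05% parasitemia final; luciferase-reporter P. falciparum; cpd 96 h, 37 C, 5% CO2; luciferase detection reagent; luminescence.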
A number is an active result; . = inactive; ? = inconclusive; / = no result given; [ ] = another dose, or the depositor's remark. Unless noted, the call rests on the fitted dose curve; in most records, active means well fitted curve in the direction sought with a large enough effect; inconclusive means small, poorly fitted or top-dose-only effect, or another doubt; inactive means no such curve, though single readings can be large; an effect the other way counts as inactive or inconclusive.

SMILES	AmpC no deterg	Sm TGR block	AmpC inh detg	Pf growth 48h	SARS PLpro yeast	Pf growth 96h
O=c1cc(CO)oc(C(Nc2ccccn2)c2cccc(F)c2)c1O (stereo unspecified)	40µM	2.8µM	?	.	.	.
O=C1/C(=N\S(=O)(=O)c2cccs2)C([n+]2ccccc2)=C([O-])c2ccccc21	.	.	.	?	.	?
CCOc1ccc(-n2ccc(=O)c(C(=O)O)n2)cc1	.	.	.	.	.	.
CCN1CCc2nc(NC(=O)C(c3ccccc3)c3ccccc3)sc2C1	.	.	.	/	.	8.28µM
Cc1nc(N2CCCC2)ncc1C(=O)N1CCN(c2ccccc2F)CC1	/	.	.	/	/	/
CCCCNc1nc2c(c(=O)n(Cc3ccccc3)c(=O)n2C)n1C	.	.	.	?	.	.
CSc1ncc(Cl)c(C(=O)Nc2ccccc2[N+](=O)[O-])n1	.	.	.	.	.	9.28µM
COC(=O)C1=C(c2ccc(Cl)c(C(F)(F)F)c2)C[C@@H]2CC[C@H]1N2C(=O)NCc1ccc2c(c1)OCO2	.	.	.	?	.	.
CC(C)(C)OC(=O)N[C@H](C(=O)OC(C)(C)C)c1ccc2c(c1)OCO2	.	.	.	12µM	.	?
COc1ccc(C(=O)CSc2nnc(CNC(=O)c3ccc(OC)cc3)n2C)cc1	.	.	.	?	.	?
Brc1ccc(CN2C3=NCCCN3c3ccccc32)cc1	.	.	.	11.7µM	.	.
Cc1cc(C(=O)CN2CCCC(C)C2)c(C)n1-c1ccc(F)cc1 (stereo unspecified)	.	.	.	.	.	?
O=C(CCl)N(c1ccccc1)C1CCCCC1	.	3.2µM	.	10µM	.	13µM
CC1=CC(c2ccc(Cl)cc2)n2nc(NS(=O)(=O)c3ccc(C)cc3)nc2N1 (stereo unspecified)	.	32µM	.	.	.	.
CCOc1ccccc1NC(C)C(=O)Nc1cc(C(F)(F)F)ccc1N1CCOCC1 (stereo unspecified)	.	.	.	0.59µM	.	0.29µM
CC(=O)OC[C@]12CCC(C)=C[C@H]1O[C@@H]1[C@H](O)[C@@H](OC(C)=O)[C@@]2(C)[C@]12CO2	.	.	.	0.0033µM	.	?
CCCCCn1c(=O)[nH]c2cc(C(=O)N3CCN(c4ccc(OC)cc4)CC3)ccc2c1=O	/	.	.	/	/	/
O=C(CN1C(=O)/C(=C/c2ccc(F)cc2)SC1=S)N1CCN(CCc2ccccn2)CC1	.	.	.	.	.	14.7µM
c1ccc2c(-c3c[nH]c4ccccc34)c3ccccc3nc2c1	.	.	.	?	.	3.7µM
Cc1cccc(CCNC(=O)c2c[nH]c3ccc(S(=O)(=O)Nc4ccccc4F)cc3c2=O)c1	/	.	.	/	/	/
COc1cc(-c2nc(-c3cccc(C)c3)no2)cc(OC)c1OC	.	.	.	.	.	/
O=C(CCc1nnc(-c2ccc(-c3ccccc3)cc2)o1)NCCc1ccccn1	.	.	.	.	.	?
O=C(NCc1n[nH]c(=S)n1-c1ccccc1)c1ccco1	.	?	.	.	.	.
COc1ccc(N2CCN(C3(c4ccccc4)C(=O)c4ccccc4C3=O)CC2)cc1	/	.	.	/	/	/
O=C(CC1C(=O)NCCN1Cc1ccc(Cl)c(F)c1)NCC1CCOCC1 (stereo unspecified)	.	40µM	.	.	.	.
SMILES	AmpC no deterg	Sm TGR block	AmpC inh detg	Pf growth 48h	SARS PLpro yeast	Pf growth 96h
C=CCOc1ccc(/C=C/C(=O)OCC(=O)Nc2c(C)n(C)n(-c3ccccc3)c2=O)cc1	.	.	.	.	.	.
COc1ccccc1NC(=O)CSc1ccc2nnc(CCNC(=O)c3ccccc3)n2n1	.	.	.	?	.	?
CC1=CC(c2ccccc2)n2nc(NS(=O)(=O)c3ccc(C)cc3)nc2N1 (stereo unspecified)	.	35µM	.	.	.	.
CCOc1cc(CNc2ccc(N3CCOCC3)cc2)cc(Br)c1OCC	.	.	.	?	.	?
COc1ccc(NC(=O)CSc2ccc(-c3sc(C)nc3C)nn2)cc1	.	.	.	.	.	13.1µM
CC(C)Oc1ccc(S(=O)(=O)N2CCOCC2)cc1NC(=O)Cc1cccs1	.	.	?	13.1µM	.	?
CC(C)(C)NCC(O)COc1c(F)cc(Br)cc1F (stereo unspecified)	.	.	.	11.7µM	.	/
COc1cccc(CNC(=O)C(NS(=O)(=O)c2cccs2)C(C)C)c1 (stereo unspecified)	/	.	.	/	/	/
CC(C)CC(NC(=O)COc1ccccc1)C(=O)O (stereo unspecified)	.	.	.	.	.	12µM
COc1cc2c(cc1O)CCN[C@@]21CS[C@H]2c3c(OC(C)=O)c(C)c4c(c3C(COC1=O)N1C2C2c3c(cc(C)c(OC)c3O)CC([C@@H]1O)N2C)OCO4 (stereo partly specified)	/	/	/	0.0005µM	/	2.1µM
CC(C)CCNC(=O)C(c1ccncc1)N(CC1CCCO1)C(=O)Cn1nnc(-c2ccc(F)cc2)n1 (stereo unspecified)	.	.	.	?	.	.
CCOC(=O)C1(Cc2cccc(OC)c2)CCN(Cc2cccc(OC)c2OC)CC1	.	.	.	?	.	?
CC(C)(C)N(Cc1ccccc1)C(=O)COC(=O)C1CCN(c2ccc(C(F)(F)F)cn2)CC1	.	.	.	10µM	.	?
CCOC(=O)C1(Cc2cccc(F)c2)CCN(Cc2cnc(C)s2)CC1	.	.	.	?	.	2.33µM
Cc1cc(N(C)C)nc(Nc2ccccc2)n1	.	.	.	13µM	.	12µM
O=C1NCCN(Cc2c(F)cccc2Cl)C1CC(=O)N1CCCCO1 (stereo unspecified)	.	.	.	.	.	.
COc1ccnc(Oc2ccc(F)cc2)c1C(=O)N/C=N/OCc1c(Cl)cccc1Cl	.	.	.	12µM	.	?
CCCCN(CCCC)CP(=O)(c1ccccc1)c1ccccc1	.	.	.	/	.	.
CCC1(c2ccccc2)NC(=O)N(CC(=O)NC2CCCC2)C1=O (stereo unspecified)	.	.	.	.	.	.
Cc1nc(NC(=O)c2ccccc2)sc1C1(C)CC(c2c(Cl)cccc2Cl)=NO1 (stereo unspecified)	.	31.6µM	.	13.1µM	.	?
